# Measured values: PubChem BioAssay AID651954 (NMMLSC, 2012)
# Hit rate of the full screen: of about 1,500 compounds, about 160 (11%) were called active. Only a sample is shown. Values without a mark were called inactive. No stated cut-off is given here; in the data, active means inhibition above about 60%; inactive means the rest.
# Test: blockers of LAMP-1 surface exposure, TALL-104 – TALL-104 cells, flow cytometry, Cherry Pick01, confirmation (AID 651954);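 further: 0% = stimulated vehicle wells and 100% = unstimulated wells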
# Conditions: LAMP-1 externalization, at 10 µM, active compounds read high, stimulated with PMA plus thapsigargin
row,SMILES,inhibition
1,CC(C)Cn1cnc2c(SCc3ccc(Cl)cc3)nc(N)nc21,-12.1%
2,CC(=O)C[C@@H](O)CC(=O)[C@H]1OC(=O)CCCCCCc2ccccc21,-13.1%
3,COc1ccc(Oc2cn[nH]c2-c2ccc(OC)cc2O)cc1,-11.7%
4,COc1ccc(CC(N)c2csc(NC(=O)Nc3ccc(C(C)C)cc3)n2)cc1 (stereo unspecified),11.2%
5,COc1ccc(-c2cc(NC=O)c3ncc(-c4ccccc4)n3c2)cc1OC,80.3% (active)
6,COc1ccccc1CN1CCN(C(c2ccccc2)c2ccccc2)CC1,-12.1%
7,O=S(=O)(c1ccccc1)N(Cc1cccc(F)c1)c1ccccc1,-7.22%
8,Cc1cccc2sc(N(CCCN(C)C)C(=O)CCS(=O)(=O)c3ccccc3)nc12,7.86%
9,Brc1ccccc1C1Nc2cccc3cccc(c23)N1,106% (active)
10,Nc1c(C(=O)c2cccs2)sc2nsc(SCCN3CCCCC3)c12,22%
11,CC(=O)Nc1ccc(-c2csc(NC(=O)Nc3ccccc3)n2)cc1,55.2%
12,CN(c1ccccc1)S(=O)(=O)c1ccc(C(=O)NCCc2ccccc2)cc1,-3.54%
13,COc1ccc(-c2oc3ncnc(NCCCO)c3c2-c2ccc(OC)cc2)cc1,-0.03%
14,Cc1cnc(C(=O)OCc2c(C)cc(C(C)(C)C)cc2C)cn1,-3.52%
15,COc1cccc(NC(=O)C2C(c3ccccc3)C2(Cl)Cl)c1 (stereo unspecified),0.14%
16,CCOC(=O)C1(CCOc2ccccc2)CCN(Cc2cc(OC)c(O)cc2Cl)CC1,-6.73%
17,COc1ccc(-c2csc(Nc3ccc(O)cc3)n2)cc1,-6.12%
18,CCN1C(=O)[C@H]2[C@@H](c3ccc(-c4ccc(F)cc4)cc3)N[C@@](Cc3ccccc3)(C(=O)OC)[C@H]2C1=O,-2.41%
19,O=C(Nc1ccc(Cl)cc1)Nc1nnc(/C=C/c2ccccc2)s1,-2.86%
20,COc1ccccc1C1=Nc2cccc3cccc(c23)N1,-15.4%
21,Cc1nc(-c2ccc(Cl)cc2)sc1C1(C)CC(c2ccc(Br)cc2)=NO1 (stereo unspecified),-3.75%
22,CCOC(=O)C1(CCOc2ccccc2)CCN(Cc2ccc(C#CCCO)cc2)CC1,-4.45%

row,SMILES,inhibition
1,CC1CCN(c2ccc([N+](=O)[O-])cc2C(N)=O)CC1,-4.56%
2,Cc1cccc(N(CC(=O)Nc2ccc(-c3nc4ccc(C)cc4s3)cc2)S(C)(=O)=O)c1,29%
3,COc1ccc(C2CC(c3cccs3)=NN2c2nc(C)c(C(C)=O)s2)cc1OC (stereo unspecified),73.4% (active)
4,Cc1cccc(N2CCC(NCc3c(C(=O)N4CCCCC4)nc4c(C)cccn34)CC2)c1,-4.45%
5,COC(=O)[C@H](Cc1ccccc1)NC(=O)[C@@H]1C[C@H]1[C@@H](NC(=O)OCc1ccccc1)c1ccccc1,48%
6,O=S(=O)(Nc1ccc(O)c2ccccc12)c1ccc(OC(F)(F)F)cc1,-11.4%
7,CS(=O)(=O)N(Cc1ccc(Cl)cc1)c1ccc(C(=O)NCCSCc2ccco2)cc1,17.9%
8,O=C(COc1ccc(Cl)cc1)N1CCN(c2cccc(C(F)(F)F)c2)CC1,5.85%
9,Cc1oc(-c2ccccc2Cl)[n+]([O-])c1C,-3.08%
10,CCCCc1ccc(NC(=S)NCCCN2CCOCC2)cc1,-11.7%
11,Cc1ccc(NC(=O)c2cc(-c3ccc(C)o3)nc3ccccc23)nc1,-10.9%
12,COc1ccc(-c2cn[nH]c2-c2ccc(OC)cc2)cc1,2.16%
13,COc1ccc(OC)c(NC(=O)CN(C)CCOc2ccc(Br)cc2)c1,-14.9%
14,Cc1cccc(-c2nc3ccc(C(=O)NCCN4CCN(C)CC4)cc3nc2-c2cccc(C)c2)c1,2.79%
15,COc1ccc(CCNC(=O)C2CC3Cn4c(nc5cc(C)c(C)cc54)C3N2C)cc1 (stereo unspecified),-13.9%
16,COc1cccc(CN(C)CC2CCCN(CCc3ccc(Cl)cc3)C2)c1OC (stereo unspecified),-10.6%
17,Cc1ccccc1CN1C[C@@H]2C[C@@H](c3cn(C)nc3-c3ccccc3)N3CCC[C@@]23C1=O,-13.4%
18,Cn1sc(=O)c2cc(S(=O)(=O)NC3CC3)ccc21,79.8% (active)
19,CN1CCN(C2Cc3ccc(Cl)cc3Sc3ccc(F)cc32)CC1 (stereo unspecified),15%
20,Cc1ccc(-c2ccnc3nc(Sc4ncc(C(F)(F)F)cc4Cl)nn23)cc1,-4.56%
21,COc1ccc2sc(-c3ccc(N(C)C)cc3)c(-c3ccc4cc[nH]c4c3)c2c1,-13.7%
22,O=C(NCc1ccccc1)C(c1ccccc1)N(C(=O)c1csnn1)c1ccc(F)cc1 (stereo unspecified),-12.2%

row,SMILES,inhibition
1,CCOc1ccc(Cl)cc1-c1cc(C(=O)NCc2cccs2)[nH]n1,66.4% (active)
2,COc1cccc(CN(C)CC(O)COC(c2ccccc2)c2ccccc2C)c1 (stereo unspecified),-4.22%
3,C=CCn1c(SCc2csc(C)n2)nc2scc(-c3ccc(C)o3)c2c1=O,-12.8%
4,COc1cccc(CNc2nc(C(F)(F)F)nc3ccccc23)c1,-14.3%
5,COc1cccc(CNc2nc(NCc3ccccc3OC)nc3ccsc23)c1,35.8%
6,CC(C)c1ccccc1OCC(O)CN(CC(O)COc1cccc2ccccc12)C(C)C (stereo unspecified),87.3% (active)
7,COc1cccc(COc2ccc(N(C)S(=O)(=O)c3ccccc3)cc2)c1,-7.06%
8,CCCC(=O)Nc1nc2ccc(NC(=O)c3c(F)c(F)c(OC)c(F)c3F)cc2s1,-1.52%
9,OCCNc1nc(Nc2ccc(Cl)c(Cl)c2)nc2ccccc12,-11.3%
10,CCCCC[C@H](C)N1C[C@@H](COCc2ccccc2)Oc2cc(N3CC[C@@H](N(C)C)C3)ccc2S1(=O)=O,16.6%
11,COc1ccc(-c2cc(C(=O)N(C)Cc3ccccc3)c3ccccc3n2)cc1,-6.15%
12,COc1ccccc1N1CCN(c2ncnc3sc(C)c(-c4ccccc4)c23)CC1,-3.66%
13,O=C(Nc1ccccc1)c1cccnc1Nc1ccccc1,-4%
14,CCc1ccc(-c2cc3c(=O)n(CC(=O)NCCCN4CCN(Cc5ccccc5)CC4)nc(C)n3n2)cc1,34.9%
15,CCCC(C(=O)n1nc(C)cc1C)C(NS(=O)(=O)c1ccc(C)cc1)c1ccccc1 (stereo unspecified),1.32%
16,COc1ccc(CCNCc2c(-c3ccccc3)n(C)c3ccccc23)cc1,6.74%
17,CS(=O)(=O)N(CC(O)Cn1c2ccccc2c2ccccc21)c1cccc2ccccc12 (stereo unspecified),5.69%
18,Oc1ccccc1-c1cc(-c2ccc(Cl)cc2)n[nH]1,-11.6%
19,CC(CC(=O)Nc1cc(C(F)(F)F)ccc1Cl)c1ccccc1 (stereo unspecified),0.82%
20,CCOC(=O)C1(C)CCCN(C(=O)c2ccc(F)c(Cl)c2)C1 (stereo unspecified),-12.7%
21,O=C(NC(=O)c1ccccc1N1CCCCC1)Nc1ccc(Br)cc1,-13.3%
22,CN(C)CCNC(=O)c1ccc(-c2cn3c(-c4ccc(Oc5ccccc5)cc4)cnc3cn2)cc1,87.2% (active)
